From PubChem BioAssay (NCATS) come the findings set out here.

Inconclusive results are not listed. A number with no mark means an inactive call. Active and inactive are the calls of the source. Calls come from the whole dose curve; as a rule, active = well fitted curve in the direction sought with a large enough effect; inconclusive = small, poorly fitted or top-dose-only effect, or another doubt; inactive = no such curve, though single readings can be large; an effect the other way counts as inactive or inconclusive.

Sequence of Rap guanine nucleotide exchange factor 4 (Homo sapiens) (Q8WZA2 whole entry, looked up): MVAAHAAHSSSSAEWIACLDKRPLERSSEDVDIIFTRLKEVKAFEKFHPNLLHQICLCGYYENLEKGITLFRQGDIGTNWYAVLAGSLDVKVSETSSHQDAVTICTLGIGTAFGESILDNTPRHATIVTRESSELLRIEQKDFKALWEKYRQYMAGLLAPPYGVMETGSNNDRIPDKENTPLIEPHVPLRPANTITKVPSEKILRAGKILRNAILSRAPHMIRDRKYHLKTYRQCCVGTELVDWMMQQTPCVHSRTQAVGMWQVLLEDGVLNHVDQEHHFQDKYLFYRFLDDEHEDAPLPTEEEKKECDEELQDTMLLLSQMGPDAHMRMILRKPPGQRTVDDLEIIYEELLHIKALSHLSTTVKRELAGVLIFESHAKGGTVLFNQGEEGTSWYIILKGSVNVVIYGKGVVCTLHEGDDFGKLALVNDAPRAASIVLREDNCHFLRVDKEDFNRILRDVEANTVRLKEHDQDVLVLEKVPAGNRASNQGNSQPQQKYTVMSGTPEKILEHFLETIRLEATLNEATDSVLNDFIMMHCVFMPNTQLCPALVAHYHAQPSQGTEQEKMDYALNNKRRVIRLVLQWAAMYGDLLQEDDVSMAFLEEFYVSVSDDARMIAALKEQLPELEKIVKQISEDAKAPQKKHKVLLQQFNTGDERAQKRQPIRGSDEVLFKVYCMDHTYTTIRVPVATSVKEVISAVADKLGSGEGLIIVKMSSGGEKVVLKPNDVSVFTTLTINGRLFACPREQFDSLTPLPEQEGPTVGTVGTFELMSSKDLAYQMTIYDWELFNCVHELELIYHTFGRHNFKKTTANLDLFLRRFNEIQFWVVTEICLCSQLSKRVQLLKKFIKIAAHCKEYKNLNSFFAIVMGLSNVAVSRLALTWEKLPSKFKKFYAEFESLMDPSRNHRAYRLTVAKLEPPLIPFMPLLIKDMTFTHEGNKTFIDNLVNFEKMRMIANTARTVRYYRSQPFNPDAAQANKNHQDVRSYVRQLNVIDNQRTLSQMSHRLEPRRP
Sequence of Rap guanine nucleotide exchange factor 3 (Homo sapiens) (O95398 whole entry, looked up): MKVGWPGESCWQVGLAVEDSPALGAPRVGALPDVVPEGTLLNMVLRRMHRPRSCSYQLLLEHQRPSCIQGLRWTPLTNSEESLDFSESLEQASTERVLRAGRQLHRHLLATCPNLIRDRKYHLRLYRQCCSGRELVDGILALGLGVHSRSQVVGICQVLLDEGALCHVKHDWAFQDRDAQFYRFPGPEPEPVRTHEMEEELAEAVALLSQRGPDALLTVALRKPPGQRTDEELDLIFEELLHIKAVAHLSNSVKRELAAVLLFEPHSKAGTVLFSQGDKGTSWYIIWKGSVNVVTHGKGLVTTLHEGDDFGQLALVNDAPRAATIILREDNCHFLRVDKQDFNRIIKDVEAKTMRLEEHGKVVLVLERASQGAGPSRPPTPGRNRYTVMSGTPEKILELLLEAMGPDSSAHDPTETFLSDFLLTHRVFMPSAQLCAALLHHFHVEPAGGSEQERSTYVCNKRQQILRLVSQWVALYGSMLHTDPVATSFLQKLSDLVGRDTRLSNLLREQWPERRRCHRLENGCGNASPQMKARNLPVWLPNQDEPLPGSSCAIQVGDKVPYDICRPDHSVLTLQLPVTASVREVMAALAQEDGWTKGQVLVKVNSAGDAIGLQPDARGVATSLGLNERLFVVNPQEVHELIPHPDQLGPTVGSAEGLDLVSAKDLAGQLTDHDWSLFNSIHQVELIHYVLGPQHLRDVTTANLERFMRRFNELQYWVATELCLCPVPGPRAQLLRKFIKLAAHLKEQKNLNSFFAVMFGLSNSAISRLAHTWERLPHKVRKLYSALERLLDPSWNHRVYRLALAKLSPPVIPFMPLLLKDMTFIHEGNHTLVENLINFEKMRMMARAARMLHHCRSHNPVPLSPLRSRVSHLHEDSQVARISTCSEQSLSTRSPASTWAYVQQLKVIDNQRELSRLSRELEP

The first assay deals with Rap guanine nucleotide exchange factor 3 (Homo sapiens) (UniProt O95398). Put plainly: Confirmatory qHTS for antagonist of cAMP-regulated guanine nucleotide exchange factor 3 (EPAC1) (AID 1645880).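 For activity, negative = inhibition: plate controls were DMSO only for no effect and full effect of the ATA control for full effect.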 Note: nearly all actives have a fitted effect of over 55% in size. Note: potency is the fitted concentration of half-maximal effect. The following applies: EPAC1 Rap1B-BODIPY-GDP exchange, fluorescence; series mostly up to 115 µM; activity, negative = inhibition: at the top concentration. A digest of the protocol:
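Nucleotide exchange uses 100 nM EPAC1, 250 nM RAP1B-BODIPY-GDP and 50 uM GDP, with compounds in a concentration-titration series. After 5 min at room temperature, fluorescence (480 nm ex/540 nm em) is read every 5 min for 30 min. Data are normalized to control ATA and DMSO.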
For `O=C(O)c1cc2ccccc2c(Cc2c(O)c(C(=O)O)cc3ccccc23)c1O`, the Potency is 4.44 µM (active).

As for `C[C@]12CC[C@@H]3c4ccc(OS(=O)(=O)O)cc4CC[C@H]3[C@@H]1CCC2=O`, the Potency was 8.49 µM (active).

On to `CC(=O)S[C@@H]1CC2=CC(=O)CC[C@]2(C)[C@H]2CC[C@@]3(C)[C@@H](CC[C@@]34CCC(=O)O4)[C@H]12`, for which the “activity, negative = inhibition” value is -16.1%.

The target is the same in another assay. Description: Confirmatory qHTS for agonist of cAMP-regulated guanine nucleotide exchange factor 3 (EPAC1) (AID 1645881).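 Note: EPAC1 catalysed release of BODIPY-GDP from Rap1B seen as fluorescence loss; nearly all actives have a fitted effect of over 75% in size.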 The following applies: EPAC1 Rap1B BODIPY-GDP exchange fluorescence, 100% = cAMP control response; series mostly up to 154 µM; activation: at the top concentration.
As to `O=C(O)c1cc2ccccc2c(Cc2c(O)c(C(=O)O)cc3ccccc23)c1O`, the “activation” value was 1.26%.

`C[C@]12CC[C@@H]3c4ccc(OS(=O)(=O)O)cc4CC[C@H]3[C@@H]1CCC2=O`: the compound was called inactive.

Turning to `CC(=O)S[C@@H]1CC2=CC(=O)CC[C@]2(C)[C@H]2CC[C@@]3(C)[C@@H](CC[C@@]34CCC(=O)O4)[C@H]12`, the “activation” value is -2.96%.

A further assay addresses Rap guanine nucleotide exchange factor 4 (Homo sapiens) (UniProt Q8WZA2). Put plainly: Confirmatory qHTS for agonist of cAMP-regulated guanine nucleotide exchange factor 4 (EPAC2) (AID 1645884).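 Note: nucleotide exchange releases bodipy-GDP from Rap1 and this lowers its fluorescence; % is set by controls: 0 for no effect and ±100 for the full control effect; nearly all actives have a fitted effect of over 65% in size.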 The following applies: EPAC2 GEF activity, Rap1B-BODIPY-GDP fluorescence, percent relative to cAMP agonist control; series mostly up to 154 µM; activation: at the top concentration. Background: In qHTS, concentration-response curves come from the screen itself.
Regarding `O=C(O)c1cc2ccccc2c(Cc2c(O)c(C(=O)O)cc3ccccc23)c1O`, the “activation” value is 4.51%.

As to `C[C@]12CC[C@@H]3c4ccc(OS(=O)(=O)O)cc4CC[C@H]3[C@@H]1CCC2=O`, the call was inactive.

As for `CC(=O)S[C@@H]1CC2=CC(=O)CC[C@]2(C)[C@H]2CC[C@@]3(C)[C@@H](CC[C@@]34CCC(=O)O4)[C@H]12`, the “activation” value is 4.18%.

For another assay the target is unchanged. Put plainly: Confirmatory qHTS for antagonist of cAMP-regulated guanine nucleotide exchange factor 4 (EPAC2) (AID 1645885). Note: % is set by controls: 0 for no effect and ±100 for the full control effect; nearly all actives have a fitted effect of over 25% in size. To be noted: EPAC2 Rap1B-BODIPY-GDP exchange fluorescence, biochemical; series mostly up to 114 µM; activity change, negative = inhibition: at the top concentration.
For the compound `O=C(O)c1cc2ccccc2c(Cc2c(O)c(C(=O)O)cc3ccccc23)c1O`, the “activity change, negative = inhibition” value was 13.3%.

For `C[C@]12CC[C@@H]3c4ccc(OS(=O)(=O)O)cc4CC[C@H]3[C@@H]1CCC2=O`, the Potency entry was “inactive”.

For the compound `CC(=O)S[C@@H]1CC2=CC(=O)CC[C@]2(C)[C@H]2CC[C@@]3(C)[C@@H](CC[C@@]34CCC(=O)O4)[C@H]12`, the “activity change, negative = inhibition” value is -19.3%.
